miR-21 reporter: qHTS Assay for Modulators of miRNAs and/orActivators of miR-21; Potency, µM (titrated, usually from 38.3 µM), hits mostly activators; 340,000 tested, under 10 active; HeLa miR-21 FLuc reporter, luciferase, 48 h;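 also: miR-21 action dims this reporter so a rising signal means less miR-21 action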
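Compounds were titrated across several concentrations (up to approximately 40 uM) and incubated 48 hours with HeLa miR-21-FLuc reporter cells (miR-21 target sequence downstream of FLuc, endogenous miR-21). Readout was firefly luciferase luminescence after lytic detection reagent.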
Mito fusion yeast: qHTS Assay for Small Molecule Inhibitors of Mitochondrial Division or Activators of Mitochondrial Fusion | S. cerevisiae fusion-defective mutant growth rescue, CellTiterGlo 48 h | 320,000 tested, 0.23% active | Potency, µM (highest dose often 46.1 µM), most hits filed as activators | AID 485298, 2010; also: nearly all actives have a fitted effect of over 45% in size
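Compounds are tested for their ability to restore growth of mitochondrial fusion-defective yeast strains at non-permissive 37C in YPEG medium over 48 hours. Viability is quantified by luciferase luminescence.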
Nrf2 inh: Nrf2 qHTS screen for inhibitors; A549 ARE-Fluc reporter, luciferase luminescence, 18-24 h; Potency, µM (series often up to 46 µM), most hits filed as inhibitors; 360,000 tested, 2.1% active; also: nearly all actives have a fitted effect of over 60% in size
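A549 ARE_Fluc cells, 5000/well, 5% FBS OPTI-MEM; compounds in dose-response, 18-24 h at 37 °C/5% CO2; CellTiter-Fluor viability read (Ex 405/Em 525), then BugLite luciferase luminescence = Nrf2 activity.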
GRP78 ERSR act: qHTS for Inducers of the Endoplasmic Reticulum Stress Response (ERSR) in Human Glioma: qHTS; Potency, µM, hits mostly activators; 420,000 tested, 0.02% active; U87-MG GRP78 promoter luciferase reporter, 16 h; also: series mostly up to about 76 µM; nearly all actives have a fitted effect of over 35% in size
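Stably transfected U87-MG glioma cells carrying a GRP78-based luciferase sensor; 16 h compound incubation. Luminescence end-point read 10 min after Bright-Glo addition at room temperature.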
A549 tox-1: Nrf2 qHTS screen for inhibitors: counterscreen for cytotoxicity | Potency, µM (series often up to 46 µM), hits mostly inhibitors | 390,000 tested, 0.16% active | A549 ARE-Fluc cells, CellTiter-Fluor viability, 18-24 h
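A549 ARE-Fluc cells in 5% FBS OPTI-MEM, 5000 cells/well, rested 2 h then exposed to compounds in concentration-response for 18-24 h at 37 °C. Viability by CellTiter-Fluor fluorescence (Ex 405/Em 525) after 30 min; luciferase luminescence (BugLite, 15 min, RT) read afterwards.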
Nrf2 activator: qHTS of Nrf2 Activators; AID 624171, 2012; AREc32 ARE-luciferase reporter (MCF7-derived line), luminescence, 24 h; 410,000 tested, 0.31% active; Potency, µM (titrated, usually from 46.1 µM), hits mostly activators; also: nearly all actives have a fitted effect of over 65% in size
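For detection, Steady-Glo was added and plates sat 30 min at RT; before that, AREc32_Fluc cells grown overnight in OPTI-MEM/5% FBS had been treated with 23 nL compound for 24 hr at 37 deg C.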
FLuc enzyme inh: Nrf2 qHTS screen for inhibitors: Purified Fluc Biochemical Counterscreen for Hit Validation; shares compounds with Nrf2 inh; purified firefly luciferase, luminescence inhibition; Potency, µM (highest dose often 57.5 µM), actives largely listed as inhibitors; 1,400 tested, 4% active; AID 720522, 2013; also: nearly all actives have a fitted effect of over 65% in size
Target sequence (P08659 whole entry, looked up): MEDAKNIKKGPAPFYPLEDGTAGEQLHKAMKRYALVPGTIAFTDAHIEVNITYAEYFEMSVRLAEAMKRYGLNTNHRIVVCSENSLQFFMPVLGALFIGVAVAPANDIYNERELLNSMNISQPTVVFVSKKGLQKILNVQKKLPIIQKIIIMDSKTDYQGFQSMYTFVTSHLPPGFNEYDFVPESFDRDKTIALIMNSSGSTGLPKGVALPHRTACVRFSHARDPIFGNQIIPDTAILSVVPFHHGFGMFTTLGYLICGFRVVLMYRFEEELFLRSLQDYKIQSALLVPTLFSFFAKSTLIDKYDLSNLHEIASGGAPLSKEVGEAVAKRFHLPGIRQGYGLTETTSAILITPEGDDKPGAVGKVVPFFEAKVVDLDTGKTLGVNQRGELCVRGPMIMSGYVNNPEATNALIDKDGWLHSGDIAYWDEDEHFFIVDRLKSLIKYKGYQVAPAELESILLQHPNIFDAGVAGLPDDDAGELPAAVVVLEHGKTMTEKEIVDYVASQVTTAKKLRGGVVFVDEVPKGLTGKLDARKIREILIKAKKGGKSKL
A549 tox-2: Nrf2 qHTS screen for inhibitors: A549 ARE-Fluc Cytotoxicity Counterscreen for Hit Validation; Potency, µM (titrated, usually from 46.1 µM), usual class: inhibitors; 1,400 tested, 2% active; A549 ARE-Fluc cells, cytotoxicity counterscreen; shares compounds with Nrf2 inh; AID 720523, 2013;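 also: cells exposed to compounds for 18 to 24 hours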
ARE-Fluc inh: Nrf2 qHTS screen for inhibitors: Nrf2 A549 ARE-Fluc Confirmation Assay for Hit Validation. shares compounds with Nrf2 inh. 1,400 tested, 74% active. AID 720524, 2013. Potency, µM (doses to about 46.1 µM), actives largely listed as inhibitors. A549 ARE-firefly luciferase reporter, luminescence; also: nearly all actives have a fitted effect of over 65% in size
Hits are given with their value; ! = a repeat was not active. The list is not random: actives were taken first. Their share in the collection is about 2.3%. Calls follow the shape of the dose curve; as a rule, active = well fitted curve in the direction sought with a large enough effect; inconclusive = small, poorly fitted or top-dose-only effect, or another doubt; inactive = no such curve, though single readings can be large; an effect the other way counts as inactive or inconclusive.

Results for Nc1ccc(Oc2ccccc2-c2ccccc2)cc1 ?
Nrf2 inh: 9.2µM; GRP78 ERSR act: inactive; A549 tox-1: inactive; Nrf2 activator: inactive; FLuc enzyme inh: inconclusive; A549 tox-2: inactive; ARE-Fluc inh: 8.2µM

How did CCCCC(=O)Nc1cc(C)c(NC(=O)c2ccco2)cn1 do in these assays?
miR-21 reporter: inactive; Mito fusion yeast: inactive; Nrf2 inh: inactive; GRP78 ERSR act: inactive; A549 tox-1: inactive; Nrf2 activator: inactive

What do the screens show for `CC(=O)Nc1ccc(S(=O)(=O)Nc2ccc3c(c2)CCC3)cc1`?
miR-21 reporter: inactive; Mito fusion yeast: inconclusive; Nrf2 inh: inactive; GRP78 ERSR act: inactive; A549 tox-1: inactive; Nrf2 activator: inactive

How did COc1ccc(-c2nc3c4c(ncn3n2)-c2ccccc2CC42CCCC2)cc1 do in these assays?
miR-21 reporter: inactive; Mito fusion yeast: inactive; Nrf2 inh: inactive; GRP78 ERSR act: inactive; A549 tox-1: inactive; Nrf2 activator: inactive

What do the screens show for `Cc1ccc2c(c1)N(C)/C(=C/c1cccc[n+]1CCO)S2`?
miR-21 reporter: inconclusive; Mito fusion yeast: inactive; Nrf2 inh: inactive; GRP78 ERSR act: inactive; A549 tox-1: inactive; Nrf2 activator: inactive

Results for CCCCOc1cc(C(=O)NCCN(CC)CC)c2ccccc2n1 ?
miR-21 reporter: inactive; Mito fusion yeast: inactive; Nrf2 inh: 9.2µM!; GRP78 ERSR act: inactive; A549 tox-1: inactive; Nrf2 activator: inactive; FLuc enzyme inh: inactive; A549 tox-2: inactive; ARE-Fluc inh: 6.5µM

Results for CCC(=O)NC(=S)Nc1ccc(NC(=O)c2ccc(C)c([N+](=O)[O-])c2)cc1 ?
miR-21 reporter: inactive; Mito fusion yeast: inactive; Nrf2 inh: inactive; GRP78 ERSR act: inactive; A549 tox-1: inactive; Nrf2 activator: inactive

Results for COc1ccc2c(c1)N(C)/C(=C/c1cccc[n+]1C)S2 ?
miR-21 reporter: inconclusive; Mito fusion yeast: inactive; Nrf2 inh: 3.3µM; GRP78 ERSR act: inactive; A549 tox-1: 16µM; Nrf2 activator: inactive; FLuc enzyme inh: inactive; A549 tox-2: inconclusive; ARE-Fluc inh: 4.1µM

What do the screens show for `CN(C)c1ccc(/C=C/c2cccc3cc4ccccc4nc23)cc1`?
GRP78 ERSR act: inactive; FLuc enzyme inh: 19µM; A549 tox-2: inconclusive; ARE-Fluc inh: 1.6µM

How did Nc1nnc(CCCCCc2nnc(N)s2)s1 do in these assays?
miR-21 reporter: inactive; Mito fusion yeast: inactive; Nrf2 inh: inconclusive; GRP78 ERSR act: inactive; A549 tox-1: inactive; Nrf2 activator: inactive

Results for O=[N+]([O-])c1ccc(O)c(-c2nc(-c3ccccc3)c(-c3cccs3)[nH]2)c1 ?
miR-21 reporter: inactive; Mito fusion yeast: inactive; Nrf2 inh: 3.7µM; GRP78 ERSR act: inactive; Nrf2 activator: inactive; FLuc enzyme inh: inactive; A549 tox-2: inconclusive; ARE-Fluc inh: 21µM

What do the screens show for `CC(C)(C)NC(=O)CSc1nc2ccc(NC(=O)CSc3nnnn3Cc3ccccc3)cc2s1`?
miR-21 reporter: inconclusive; Mito fusion yeast: inactive; Nrf2 inh: 8.2µM; GRP78 ERSR act: inactive; A549 tox-1: inactive; Nrf2 activator: inactive; FLuc enzyme inh: inactive; A549 tox-2: inactive; ARE-Fluc inh: 7.3µM

Bioassay records deposited in PubChem by National Center for Advancing Translational Sciences (NCATS).
